# According to publication PMC5540273 (PLoS ONE, 2017):
# Test system: T1, p38-alpha
# T1 construct: gene MAPK14
# Settings: concentration: 1 μM, replicates: in singlicate; n = 1
# 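Also: KINOMEscan kinase panel screen.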
row,Structure (SMILES),%Inh
1,CN1CCN(Cc2cccc(-c3ccc4c(Nc5ccc(Oc6ccccc6)cc5)ccnc4c3)c2)CC1 [GW578342],23%
2,O=C(Nc1ccccc1F)NC1CCN(c2ccnc(Nc3ccc(F)cc3)n2)CC1 [GSK1379800],32%
3,Cl.c1ccc(-c2ccc3c(Nc4ccc5[nH]ncc5c4)ccnc3c2)nc1 [GW440137],8%
4,CCn1c(-c2nonc2N)nc2c(C#CC(C)(C)O)nc(OC[C@H](N)c3ccccc3)cc21 [GSK943949],0%
5,O=C(Nc1cccc(-c2nn3ccccc3c2-c2ccnc(Nc3cccc(C(F)(F)F)c3)n2)c1)c1c(F)cccc1F [GSK292658],17%
6,Cn1cc(-c2ccc3c(c2)CCN3C(=O)Cc2cccc(F)c2)c2c(N)ncnc21 [GSK2603358],0%
7,COc1cc(Nc2nccc(N3CCC(NC(=O)c4cc5ccccc5s4)C3)n2)cc(OC)c1OC (stereo not drawn) [GSK1379760],3%
8,COCCOCCOc1cc2ncc3c4ccc(C#N)cc4[nH]c3c2cc1OC,1%
9,Cl.Cl.NCC(NC(=O)c1cc(-c2ccccc2)c(-c2ccnc3[nH]ccc23)s1)c1ccccc1 (stereo not drawn) [GSK1321561],0%
10,COc1cc(Nc2nccc(-c3c(-c4cccc(NC(=O)c5c(F)cccc5F)c4)nn4ncccc34)n2)cc(OC)c1OC [GSK327238],99.9%
11,CN(C)S(=O)(=O)c1cc(-c2ccc3nccc(-c4cccc(S(N)(=O)=O)c4)c3c2)cnc1N [GSK1669921],0%
12,Cl.Cl.NCC(NCc1ccc(-c2ccnc3[nH]ccc23)s1)c1ccccc1 (stereo not drawn) [GSK1321565],27%
13,Cc1ccc(S(=O)(=O)Nc2ccc(Nc3nccc(Nc4cccc5[nH]ncc45)n3)cc2)cc1 [GSK581271],0%
14,CC(=O)Nc1nc2cnc(Nc3cc(NC(=O)c4cccc(C5(C#N)CC5)c4Cl)ccc3C)nc2s1,86%
15,CNC(=O)c1ccccc1Nc1nc(Nc2ccc(N3CCOCC3)cc2)ncc1Cl.Cl [GSK1576028],8%
16,Cc1ccc(C(=O)N2CC[C@@H](O)C2)cc1-n1c(C)cc(OCc2ccc(F)cc2F)c(Br)c1=O,100%
17,COc1ccc(Nc2nccc(N3CCC(NC(=O)Nc4cccc(OC)c4)C3)n2)cc1 (stereo not drawn) [GSK1379742],1%

row,Structure (SMILES),%Inh
1,Cl.Cl.NCC(C(=O)Nc1cc(Br)c(-c2ccnc3[nH]ccc23)s1)c1ccccc1 (stereo not drawn) [GSK1269851],0%
2,Oc1cc(Nc2ccnc3cc(I)ccc23)ccc1F [GW552771],4%
3,COc1ccc(Nc2nccc(NCCNC(=O)c3cc4ccccc4s3)n2)cc1 [GSK1379896],13%
4,CCS(=O)(=O)c1ccc(OC)c(Nc2nccc(-c3c(-c4cccc(NC(=O)c5c(F)cccc5F)c4)nn4ncccc34)n2)c1 [GSK326180],99.9%
5,COc1cccc(C(=O)Nc2cccc(Oc3ccc4nc(NC(=O)C5CC5)cn4n3)c2)c1,15%
6,CN(C)Cc1ccc(-c2ccc3c(Nc4ccc(Oc5ccccn5)cc4)ccnc3c2)o1 [GW567148],0%
7,Clc1ccc(-c2nn3ncccc3c2-c2ccnc(Nc3ccc4c(c3)OCCO4)n2)cc1 [GW829116],99.7%
8,Cl.c1ccc(-c2ccc3c(Nc4ccc5[nH]ccc5c4)ccnc3c2)nc1 [GW440138],20%
9,O=C(Nc1cccc(Oc2ccc3nc(NC(=O)C4CC4)cn3n2)c1)c1ccccc1C(F)(F)F,9%
10,COc1cccc(C2=C(Nc3ccc(Cl)c(C(=O)O)c3)C(=O)NC2=O)c1 [SB-390769],12%
11,Cc1ccc(C(=O)Nc2ccc(Nc3ccnc4cc(-c5nccs5)ccc34)cc2O)cc1.Cl [GW494702],0%
12,Cc1ccc(C)c(NC(=O)NC2CCN(c3ccnc(Nc4ccc(F)cc4)n3)C2)c1 (stereo not drawn) [GSK1379720],11%
13,COc1ccc(-c2coc3ccc(-c4nnc(SCc5ccc(OC)c(C(F)(F)F)c5)o4)cc23)cc1,0%
14,COc1cc(Nc2ncc3c(C)nc(-c4cc5ccccc5[nH]4)n3n2)cc(OC)c1OC [GW869516],9%
15,O=C(NC1CCN(c2ccnc(Nc3ccc(F)cc3)n2)C1)c1cc2ccccc2s1 (stereo not drawn) [GSK1379716],7%
16,Cn1cc(-c2ccc3c(c2)CCN3C(=O)Cc2cccc(Cl)c2)c2c(N)ncnc21 [GSK2606590],0%
